aSyn UTR act – Activators via SNCA 5'UTR binding, MLPCN | alpha-synuclein 5'UTR reporter, activators screen | activity score, % (tested at 7.5 µM), hits read low | hit rate 7.1% among 300,000; in the data active = activity score below about -60%
* = called active by the depositor; + = active, no number. Not all results are given here.

SMILES	aSyn UTR act
COCC(C)N=C1NN=C(c2cc(C)n(Cc3ccccc3Cl)c2C)CS1 (stereo not drawn)	-141.4*
CC(=O)c1cccc(NC(=S)NC(=O)c2ccc(C)cc2)c1	-83.1*
O=C(CCCCl)Oc1ccc2cc(-c3ccc4ccccc4n3)c(=O)oc2c1	-124.5*
O=[N+]([O-])c1ccc(N/N=C/c2sc(N3CCOCC3)nc2-c2ccccc2)c(S(=O)(=O)Nc2ccc(Cl)cc2)c1	75.8
O=c1c2c3c(sc2nc2n1CCCC2)CCCCC3	-105.4*
CC(C)(C)c1ccc(Oc2ccc(NC(=O)c3ccccc3C(=O)O)cn2)cc1	85.7
O=C(CN1C(=O)CCC1=O)Nc1nc(-c2ccc(Cl)s2)cs1	-63.9*
c1ccc(OCc2nnc(-c3ccccc3)o2)cc1	-129.2*
Cc1ccc(-c2nnc(-c3ccc4c(c3)OCO4)o2)cc1	-116.1*
Cc1ccc(N=C(c2cccs2)N2CCOCC2)cc1	-65.8*
CC1Oc2ccccc2C=C1/C=N/Nc1ccc(C(=O)O)cc1 (stereo not drawn)	-95.1*
CC(C)c1ccc(NC(=O)C2CC3CCC2C3)cc1 (stereo not drawn)	-197.0*
COc1cc(CO)ccc1OCC(=O)Nc1ccc(Br)cc1	-85.6*
CN(c1ccc(C(=O)NCCSC(C)(C)C)cc1)S(C)(=O)=O	-81.1*
O=C(Nc1nc(-c2cc3ccccc3o2)cs1)c1ccc(S(=O)(=O)N2CCCC2)cc1	-67.6*
O=C(NCCCc1ccccc1)c1ccccc1O	-139.9*
C/C(=N\OC(=O)NC(C)C)c1sc(-c2ccc(Cl)cc2)nc1C	-154.1*
O=C(Nc1ccc(Nc2ccccc2)cc1)c1ccccc1	-176.5*
CC(C)NC(=O)c1cc(-c2cccs2)on1	-127.3*
Cc1cc(N2CCCCC2)nc2ccc(NC(=O)CCC(=O)NCCC(C)C)cc12	-131.3*
CC(C)Nc1nnc(SCC(=O)Nc2ccc3c(c2)C(=O)c2ccccc2C3=O)s1	-184.2*
Cc1ccc(-c2noc(CSc3nc(N)cc(N)n3)n2)cc1	-191.2*
Cc1cc(=O)oc2cc(NC(=O)c3ccccc3OC(F)F)ccc12	-113.7*
O=C(NC(=S)N1CCCCC1)c1csc([N+](=O)[O-])c1	-87.1*
CN1CCN(C(=O)c2cccc(COc3cc(Cl)ccc3Cl)c2)CC1	-164.4*
SMILES	aSyn UTR act
COc1ccc(NC(=O)C#Cc2ccccc2)cc1	-385.3*
COC(=O)CNc1c(-c2ccccn2)nc2ccc(Br)cn12	-83.4*
O=C(C1CC1)N1CCN(c2nc3ccccc3s2)CC1	-84.1*
COCCN(Cc1nc(-c2ccc(-c3ccccc3)cc2)oc1C)C(C)C	-214.8*
Cc1cc(NC(=O)c2ccc3c(c2)OCCO3)no1	61.8
Cc1ccc(SCC(=O)NC(C)(C)C)cc1	-66.1*
Cc1cc(/C=C2\SC(N)=NC2=O)c(C)n1-c1ccccc1	-112.3*
O=C(N/C(=C/c1cccc(Br)c1)c1nc(=S)[nH][nH]1)c1ccccc1	-77.1*
O=C(Nc1ccc(Cl)cc1)c1ccc(OC2CSC2)cc1	-90.1*
Cc1nc(NC(=O)c2ccc3c(c2)OCO3)ccc1Br	-140.3*
N#C/C(=C\C=C\c1ccccc1[N+](=O)[O-])C(=O)NCc1ccccc1	-291.5*
CC(C)(C)SCCNC(=O)Nc1ccccc1	-87.0*
Cn1cccc1C(=O)NCCc1ccc(Cl)cc1	-162.4*
COc1ccc2nc(SCC(=O)Nc3ccc4sc(C)nc4c3)c(C#N)cc2c1	-147.8*
CCN(CC)c1ccc(/C=N/NC(=O)c2cccc(S(=O)(=O)N3CCOCC3)c2)c(O)c1	128.8
Cc1ccc(-c2nc3ccccn3c2NCc2ccc3c(c2)OCO3)cc1	-163.2*
O=C1c2ccccc2NC(c2ccc(O)cc2)N1/N=C/c1ccc(O)cc1 (stereo not drawn)	-122.2*
Cc1oc(-c2ccc3c(c2)OCCO3)cc1C(=O)O	-135.1*
CCN1CCc2c(sc(NC(=O)c3ccc(S(=O)(=O)N4CCOCC4)cc3)c2C(=O)OC)C1	-71.4*
N/C(=N\OC(=O)c1cccc(Br)c1)c1ccncc1	-137.9*
O=C(NCC1CCCO1)c1ccc2nc(N3CCCCC3)sc2c1 (stereo not drawn)	-193.9*
Cc1ccc(OCn2c(=O)sc3ccccc32)cc1	-157.5*
COc1ccc(-n2cc(-c3ccccc3)[nH]c2=S)cc1	-90.9*
COc1cccc(NC(=O)c2cc3ccccc3cc2OC)c1	-150.9*
CCOC(=O)c1sc(NC(=O)Nc2ccccc2F)nc1C	69.8
SMILES	aSyn UTR act
Cc1ccc(C(=O)c2coc3ccc(O)c(Cl)c23)cc1	-163.0*
N#C/C(=C/c1ccco1)c1nc2ccccc2s1	-281.8*
OCc1ccccc1OCCOc1ccc(Cl)c2cccnc12	-94.8*
[2H]C(CCOS(N)(=O)=O)c1ccc(C(C)(C)C)cc1 (stereo not drawn)	80.0
COc1ccccc1C(NC(C)=O)c1cc(Cl)c2cccnc2c1O (stereo not drawn)	67.5
CN(C)c1ccc(Nc2ncnc3ccc(Br)cc23)cc1	-71.6*
COc1ccc2oc(C(=O)NCCC(C)C)c(C)c2c1	-142.8*
O=C(NCCCc1ccccc1)c1ccccc1	-166.6*
COc1ccc(C(C#N)N2N=C(c3ccccc3)CC2c2ccccc2)cc1OC (stereo not drawn)	-182.4*
O=C(Nc1ccc2ccccc2c1)c1onc2c1CCCC2	-71.4*
O=C(NC(=O)c1ccc(F)cc1F)Nc1ccc(Cl)cc1	-158.7*
COc1cc(/C=N/NC(=O)c2ccncc2)ccc1OCC(=O)Nc1ccccc1	-100.2*
COc1ccccc1NC(=O)C1=C(C)NC(=O)NC1c1ccccc1[N+](=O)[O-] (stereo not drawn)	-97.6*
O=C(NCc1cccs1)c1cc(-c2ccccc2)on1	-111.9*
CSc1ccc(C(=O)N2CCc3ccc(NC(=O)c4ccccn4)cc3C2)cc1	-72.6*
O=C(NC1CCCCC1)c1cc(-c2ccccc2Cl)on1	-161.9*
O=C(c1cc(-c2ccc(Cl)cc2)on1)N1CCCCCC1	-147.7*
Cn1cc(Cl)c(C(=O)Nc2nc3ccc(Cl)cc3s2)n1	-197.0*
O=C(Nc1ccc2c(c1)OCCO2)c1cccnc1	-141.1*
CCN(C(=O)c1ccco1)c1nnc(-c2cccnc2)s1	-136.8*
CC(C)N(Cc1cn[nH]c1-c1ccc(-c2ccccc2)cc1)Cc1nccn1C	-105.8*
Cc1cccc(NC(=O)c2c(O)c3ccccc3n(C)c2=O)c1	-141.5*
CCOc1ccc(/C=C\C(C)=N\O)cc1	-149.8*
Cc1cccn2c(=O)c3cc(C(=O)NC4CCCC4)n(C)c3nc12	-93.5*
COC(=O)c1c(C)[nH]c(C(=O)/C=C/c2ccccc2)c1C	-107.3*
SMILES	aSyn UTR act
CN(CCC#N)C(=O)CSc1ncnc2sc(-c3ccccc3)cc12	-106.1*
Cc1sc(NC(=S)Nc2ccc(F)cc2)c(C(N)=O)c1C	-87.4*
O=[N+]([O-])c1ccccc1/C=N/N1CCN(Cc2ccccc2)CC1	-100.9*
Cc1ccc(C(=O)COC(=O)c2cccs2)cc1	-114.5*
O=C(Nc1nc2c(F)c(F)c(F)cc2s1)c1ccco1	-178.7*
COc1cccc(-c2nnc(SCc3cccnc3)o2)c1	-164.2*
CN(C)c1ccc(NC(=O)c2sc(SCC(=O)Nc3nccs3)nc2N)cc1	-156.0*
O=C(Nc1ccccc1F)c1ccc(CSc2ccccc2)o1	-69.5*
O=C(N/N=C/C(Br)=C/c1ccccc1)NC1CCCCC1	-84.7*

Screening data: PubChem BioAssay, Broad Institute
